Measured values as given in PubChem BioAssay (NCI).
About 83,000 compounds went through this panel and 20% of them were active in at least one assay; those are over-represented in the sample as a whole.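 Activity criterion: percent growth below 10, measured after cells in 96-well plates were exposed to a single compound concentration for 48 hours.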 Values without a mark were called inactive. Active and inactive are the calls of the source.

Legend:
Experiment in all cases: NCI-60 one-dose screen, 48 h (100 = growth as untreated, 0 = no growth, -100 = all killed)
Conditions in all cases: 10 µM unless noted
[1] = system: T-47D breast
[2] = system: BT-549 breast
[3] = system: MDA-MB-435 melanoma
[4] = system: SW-620 colon
[5] = system: MCF7 breast
[6] = system: HCT-116 colon
[7] = system: HCC-2998 colon
[8] = system: KM12 colon

Compound: COc1ccc(/C=C2\N=C(c3ccccc3)N(c3cc(OC)c(OC)cc3C(=O)N3N=C(C)CC3=O)C2=O)cc1
- growth [1]: 71.2%
- growth [2]: 90.1%
- growth [3]: 93.4%
- growth [4]: 108%
- growth [5]: 89.7%
- growth [6]: 89.6%
- growth [7]: 113%
- growth [8]: 91.1%

Compound: C=C(C)[C@@H]1CC[C@]2(C=O)CC[C@]3(C)[C@H](CC[C@@H]4[C@@]5(C)C/C(=C/c6cccnc6)C(=O)C(C)(C)[C@@H]5CC[C@]43C)[C@@H]12
- growth [1]: 31.9%
- growth [2]: 75.6%
- growth [3]: 95.3%
- growth [4]: 76.2%
- growth [5]: 40.5%
- growth [6]: 43.8%
- growth [7]: 99%
- growth [8]: 78.3%

Compound: O=C1/C(=C\c2ccc(Br)o2)SC(=S)N1CCc1ccc(O)cc1
- growth [1]: 57.7%
- growth [2]: 76.4%
- growth [3]: 71.3%
- growth [4]: 102%
- growth [5]: 33.4%
- growth [6]: 77.7%
- growth [7]: 119%
- growth [8]: 19.5%

Compound: c1csc(-c2nc(-c3cc4ccccc4c(N4CCOCC4)n3)cs2)c1
- growth [1]: 71.2%
- growth [2]: 103%
- growth [3]: 38%
- growth [4]: 97.2%
- growth [5]: 80.5%
- growth [6]: 100%
- growth [7]: 103%
- growth [8]: 99.7%

Compound: C[C@@H]1CCCCCCCCC[C@H](O)C(=O)C[C@@H](SC[C@@H](O)C(=O)O)C(=O)O1
- growth [1]: 75.8%
- growth [2]: 91.8%
- growth [3]: 103%
- growth [4]: 103%
- growth [5]: 33.9%
- growth [6]: 54.5%
- growth [7]: 109%
- growth [8]: 95.8%

Compound: Brc1ccc2[nH]cc(-c3nc(-c4c[nH]c5ncccc45)cs3)c2c1
- growth [1]: 59.8%
- growth [2]: 58.7%
- growth [3]: 40.6%
- growth [4]: 6.36% (active)
- growth [5]: 32.3%
- growth [6]: 17.5%
- growth [7]: 60.2%
- growth [8]: 21.3%

Compound: COc1ccc2nc(-c3cc(-c4cc(OC)c(OC)c(OC)c4)n[nH]3)[nH]c2c1
- growth [1]: -31.2% (active)
- growth [2]: 3.56% (active)
- growth [3]: -25.4% (active)
- growth [4]: 21%
- growth [5]: -6.38% (active)
- growth [6]: 12.7%
- growth [7]: 49.6%
- growth [8]: -30% (active)

Compound: C=C(C)[C@@H]1CC[C@]2(C(=O)N3CCN(CC)CC3)CC[C@]3(C)[C@H](CC[C@@H]4[C@@](C)(CCC(=O)N5CCN(CC)CC5)[C@H](C(=C)C)CC[C@]43C)[C@@H]12
- growth [1]: 59.7%
- growth [2]: 78.7%
- growth [3]: 70.2%
- growth [4]: 49.9%
- growth [5]: 46.5%
- growth [6]: 24.9%
- growth [7]: 75.7%
- growth [8]: 54.2%

Compound: CCC(CC)C(=O)OC(C)COc1ccc(C(C)(C)C)cc1 (configuration not stated)
- growth [1]: 113%
- growth [2]: 109%
- growth [3]: 105%
- growth [4]: 106%
- growth [5]: 101%
- growth [6]: 90.7%
- growth [7]: 101%
- growth [8]: 102%

Compound: COc1cnc2c(c1)C(=O)c1c-2n(CCCNCCN2CCOCC2)c(=O)c2cc([N+](=O)[O-])ccc12
- growth [1]: 15.7%
- growth [2]: 13.4%
- growth [3]: 13.7%
- growth [4]: -55.2% (active)
- growth [5]: 3.37% (active)
- growth [6]: -60.4% (active)
- growth [7]: -73.3% (active)
- growth [8]: -38.1% (active)

Compound: O=C(NO)c1ccc(Cn2c(=O)n(CCc3ccc(O)cc3)c(=O)c3ccccc32)cc1
- growth [1]: 11.8%
- growth [2]: 65.7%
- growth [3]: -15.6% (active)
- growth [4]: 22.4%
- growth [5]: 44.5%
- growth [6]: 24.9%
- growth [7]: 79%
- growth [8]: 22.7%

Compound: Nc1ncnc2nc(Br)[nH]c12
- growth [1]: 89.4%
- growth [2]: 95.6%
- growth [3]: 104%
- growth [4]: 106%
- growth [5]: 99.9%
- growth [6]: 92.4%
- growth [7]: 109%
- growth [8]: 102%

Compound: COc1cc(-c2cc(-c3nc4cc(Cl)c(Cl)cc4[nH]3)[nH]n2)cc(OC)c1OC
- growth [1]: -10.8% (active)
- growth [2]: 35.3%
- growth [3]: 66.1%
- growth [4]: 82.7%
- growth [5]: 47.6%
- growth [6]: 52.6%
- growth [7]: 92.3%
- growth [8]: 51.5%

Compound: CC(C)(C)c1ccc(OCCCCCCCN2CCNCC2)cc1
- growth [1]: 6.54% (active)
- growth [2]: 69.7%
- growth [3]: 50.8%
- growth [4]: -31.9% (active)
- growth [5]: -20.1% (active)
- growth [6]: -1.04% (active)
- growth [7]: -4.86% (active)
- growth [8]: 36.1%

Compound: Cc1cc(C)c(NC(=O)c2sc3nc4c(cc3c2N)CCCC4)c(C)c1
- growth [1]: 36.2%
- growth [2]: 56.4%
- growth [3]: -13.6% (active)
- growth [4]: 30.5%
- growth [5]: 23.7%
- growth [6]: 29.9%
- growth [7]: 87.6%
- growth [8]: 34.9%

Compound: CCN1CCN(C(=O)[C@@]2(C)CC[C@]3(C)CC[C@]4(C)C(=CC(=O)[C@@H]5[C@@]6(C)CC[C@H](OCCC#N)C(C)(C)[C@@H]6CC[C@]54C)[C@@H]3C2)CC1
- growth [1]: 66%
- growth [2]: 79%
- growth [3]: 81.5%
- growth [4]: 97.9%
- growth [5]: 78.2%
- growth [6]: 80.6%
- growth [7]: 101%
- growth [8]: 98.5%

Compound: CC(=O)O[C@H]1CC[C@@]2(C)[C@@H](CC[C@@H]3[C@@H]2CC(=O)[C@@]2(C)[C@H]3C[C@@H](C3CCCC3=O)[C@@H]2C(C)=O)C1 (some centres not stated)
- growth [1]: 91.1%
- growth [2]: 103%
- growth [3]: 118%
- growth [4]: 111%
- growth [5]: 98.2%
- growth [6]: 90.1%
- growth [7]: 107%
- growth [8]: 106%

Compound: COc1cc(-c2c(C#N)c(-c3cccs3)nc3c2c(-c2ccccc2)nn3-c2ccccc2)ccc1O
- growth [1]: 56.8%
- growth [2]: 101%
- growth [3]: 74.8%
- growth [4]: 88%
- growth [5]: 76.4%
- growth [6]: 56.8%
- growth [7]: 99.6%
- growth [8]: 78.4%

Compound: COc1ccc2c(c1)c(-c1nc(-c3c[nH]c4ncccc34)cs1)cn2CCNC(=O)OC(C)(C)C
- growth [1]: 9.63% (active)
- growth [2]: 84.5%
- growth [3]: 94.7%
- growth [4]: 96%
- growth [5]: 37.3%
- growth [6]: 87.6%
- growth [7]: 96.6%
- growth [8]: 46.1%

Compound: COc1cnc2c(c1)C(=O)c1c-2n(CCCNC2=NCCS2)c(=O)c2cc([N+](=O)[O-])ccc12
- growth [1]: 14.4%
- growth [2]: 35%
- growth [3]: -92.7% (active)
- growth [4]: -59% (active)
- growth [5]: -51.3% (active)
- growth [6]: -66.4% (active)
- growth [7]: -61.2% (active)
- growth [8]: -43.9% (active)

Compound: CCC1C(=O)COC1=O (configuration not stated)
- growth [1]: 71.6%
- growth [2]: 95.9%
- growth [3]: 103%
- growth [4]: 98%
- growth [5]: 94.8%
- growth [6]: 85.8%
- growth [7]: 107%
- growth [8]: 101%

Compound: C#Cc1cccc(NC(=O)C2CCCN(C(=O)CCl)C2)c1 (configuration not stated)
- growth [1]: 84.2% [8.25 µM]
- growth [2]: 55.1% [8.25 µM]
- growth [3]: 43.8% [8.25 µM]
- growth [4]: 20.5% [8.25 µM]
- growth [5]: 59.1% [8.25 µM]
- growth [6]: 13% [8.25 µM]
- growth [7]: 97.2% [8.25 µM]
- growth [8]: 94.7% [8.25 µM]

Compound: COc1cc(OC)c2c(c1)c1nc3cc(C)c(C)cc3nc1n2CCN(C)C
- growth [1]: 74.3%
- growth [2]: 97.4%
- growth [3]: 91.7%
- growth [4]: 66%
- growth [5]: 66.2%
- growth [6]: 69.7%
- growth [7]: 93.9%
- growth [8]: 86.3%

Compound: N#CCCCCCn1c2ccccc2c2c3c(c4c5ccccc5n(CCCCCC#N)c4c21)C(=O)N(O)C3=O
- growth [1]: 75.7%
- growth [2]: 75%
- growth [3]: 91.3%
- growth [4]: 106%
- growth [5]: 72.2%
- growth [6]: 71.3%
- growth [7]: 80.8%
- growth [8]: 71.8%

Compound: CC/C(=N/NC(N)=O)c1ccccc1
- growth [1]: 110%
- growth [2]: 102%
- growth [3]: 110%
- growth [4]: 105%
- growth [5]: 97%
- growth [6]: 109%
- growth [7]: 103%
- growth [8]: 111%

Compound: CC(=O)O[C@H]1CC[C@]2(C)[C@H]3CC=C4[C@@H]5[C@H](C)[C@@H](C)CC[C@]5(C(=O)NCCNCCNCCN)CC[C@@]4(C)[C@]3(C)CC[C@H]2C1(C)C
- growth [1]: 63.8%
- growth [2]: 93.7%
- growth [3]: 83%
- growth [4]: 87.3%
- growth [5]: 58.1%
- growth [6]: 62.3%
- growth [7]: 80%
- growth [8]: 86.2%

Compound: CCOC(=O)C/C(=C\c1ccccc1)C(C)=O
- growth [1]: 68.1%
- growth [2]: 98.4%
- growth [3]: 109%
- growth [4]: 103%
- growth [5]: 101%
- growth [6]: 88.7%
- growth [7]: 107%
- growth [8]: 101%

Compound: CN(C)c1ccc(-c2ccc(-c3ccc(C(=N)N)c(F)c3)s2)cc1
- growth [1]: -60.3% (active)
- growth [2]: 95.7%
- growth [3]: -95.4% (active)
- growth [4]: -75% (active)
- growth [5]: -69.7% (active)
- growth [6]: -89.3% (active)
- growth [7]: -95.4% (active)
- growth [8]: -87.9% (active)

Compound: Cc1ccsc1-c1ccc2c(c1)COC2(CCCN(C)C)c1ccc(F)cc1 (configuration not stated)
- growth [1]: 48.7%
- growth [2]: 81.9%
- growth [3]: 17.1%
- growth [4]: 54.3%
- growth [5]: 22.7%
- growth [6]: 23.3%
- growth [7]: -48.4% (active)
- growth [8]: 42.6%
